Measured values: PubChem BioAssay (EPA / NIEHS)
Several values for one entry are separate records, joined by “and”; a condition that tells them apart may be missing. Equal entries are not always repeated. Some compounds were tested as several samples or in several runs, with calls that do not always agree. Activity calls are given as the source filed them. Rule for the calls: active = hit-call score of the fitted dose curve at least 0.9, where 1 is the maximum; inactive = score below 0.9.

Key:
[1] = read-out: Macrophage colony-stimulating factor (MCSF), CSF1 (gene 1435); test: BSK_hDFCGF_MCSF: BioMAP Diversity Plus: hDFCGF Assay for Macrophage colony-stimulating factor (MCSF) Biomarker Activity (AID 2283060); conditions: primary human foreskin fibroblasts; actives raise or lower the signal
Method in brief: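 Primary human foreskin fibroblasts dosed with chemical; 24 h later, M-CSF quantified by ELISA; curves fitted in both directions vs DMSO negative control.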

[2] = BSK_hDFCGF_SRB: Viability Assessment in the BioMAP Diversity Plus: hDFCGF Assay (AID 2283061); conditions: primary human foreskin fibroblasts;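 note: cells exposed to compound for 24 h before the read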
Method in brief: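 Readout is SRB absorbance at 560 nm, reflecting total protein in parallel cultures of human foreskin fibroblasts harvested 24 h after chemical dosing. Activity was fitted bidirectionally relative to DMSO.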

[3] = read-out: TIMP metallopeptidase inhibitor 1 (TIMP1), TIMP1 (gene 7076); test: BSK_hDFCGF_TIMP1: BioMAP Diversity Plus: hDFCGF Assay for TIMP metallopeptidase inhibitor 1 (TIMP1) Biomarker Activity (AID 2283062); conditions: primary human foreskin fibroblasts; actives raise or lower the signal
Method in brief: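 Human skin fibroblasts (primary), hDFCGF system; compound exposure 24 h; TIMP-1 by ELISA; bidirectional fit vs DMSO negative control; overt cytotoxicity by SRB in parallel wells.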

[4] = read-out: Monokine induced gamma interferon (MIG), CXCL9 (gene 4283); test: BSK_hDFCGF_MIG: BioMAP Diversity Plus: hDFCGF Assay for Monokine induced gamma interferon (MIG) Biomarker Activity (AID 2283063); conditions: primary human foreskin fibroblasts; actives raise or lower the signal
Method in brief: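 Chemicals were added to primary human foreskin fibroblast cultures, which were sampled 24 h later. MIG levels were then quantified by ELISA and responses fitted in both directions relative to DMSO.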

[5] = read-out: Matrix Metallopeptidase 1 (MMP1), MMP1 (gene 4312); test: BSK_hDFCGF_MMP1: BioMAP Diversity Plus: hDFCGF Assay for Matrix Metallopeptidase 1 (MMP1) Biomarker Activity (AID 2283064); conditions: primary human foreskin fibroblasts; actives raise or lower the signal
Method in brief: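 MMP1 levels quantified by ELISA 24 h after dosing human dermal fibroblast cultures, with parallel SRB total-protein staining for overt cytotoxicity. Data fitted in both directions against DMSO baseline.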

[6] = read-out: Vascular cell adhesion molecule 1 (VCAM1), VCAM1 (gene 7412); test: BSK_hDFCGF_VCAM1: BioMAP Diversity Plus: hDFCGF Assay for Vascular cell adhesion molecule 1 (VCAM1) Biomarker Activity (AID 2283065); conditions: primary human foreskin fibroblasts; actives raise or lower the signal;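 for AC50: VCAM-1 protein level quantified by ELISA after 24 h chemical exposure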
Method in brief: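 Human foreskin fibroblast primary cells, chemical exposure 24 h; VCAM-1 by ELISA; bidirectional fit, DMSO = negative control/baseline.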

[7] = read-out: Plasminogen activator inhibitor-1 (PAI1), SERPINE1 (gene 5054); test: BSK_hDFCGF_PAI1: BioMAP Diversity Plus: hDFCGF Assay for Plasminogen activator inhibitor-1 (PAI1) Biomarker Activity (AID 2283066); conditions: primary human foreskin fibroblasts; actives raise or lower the signal
Method in brief: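 ELISA readout of PAI-1 from primary human skin fibroblast cultures, 24 h after compound addition. Gain or loss of signal was fitted bidirectionally against DMSO baseline.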

[8] = read-out: Intercellular Adhesion Molecule 1 (ICAM1), ICAM1 (gene 3383); test: BSK_KF3CT_ICAM1: BioMAP Diversity Plus: KF3CT Assay for Intercellular Adhesion Molecule 1 (ICAM1) Biomarker Activity (AID 2283067); conditions: primary human keratinocytes with fibroblasts; actives raise or lower the signal
Method in brief: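 ICAM-1 levels are measured by ELISA 24 h after dosing a primary human co-culture of keratinocytes and foreskin fibroblasts. Activity in either direction is fitted relative to DMSO vehicle.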

[9] = read-out: Interferon-gamma inducible Protein 10 (IP10), CXCL10 (gene 3627); test: BSK_KF3CT_IP10: BioMAP Diversity Plus: KF3CT Assay for Interferon-gamma inducible Protein 10 (IP10) Biomarker Activity (AID 2283068); conditions: primary human keratinocytes with fibroblasts; actives raise or lower the signal
Method in brief: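 Signal is secreted/surface IP-10 by ELISA in a human primary skin co-culture of keratinocytes and foreskin fibroblasts, taken 24 h post-dosing; DMSO served as negative control.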

[10] = BSK_KF3CT_SRB: Viability Assessment in the BioMAP Diversity Plus: KF3CT Assay (AID 2283069); conditions: primary human keratinocytes with fibroblasts;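 note: total protein by sulforhodamine B staining as a cytotoxicity measure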
Method in brief: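 Cytotoxicity was gauged by SRB staining (0.1% SRB, 10% TCA fixation, 560 nm) of parallel cultures at 24 h. The cells were primary human skin keratinocytes co-cultured with fibroblasts, and activity was fitted in both directions against DMSO.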

[11] = read-out: TIMP metallopeptidase inhibitor 2 (TIMP2), TIMP2 (gene 7077); test: BSK_KF3CT_TIMP2: BioMAP Diversity Plus: KF3CT Assay for TIMP metallopeptidase inhibitor 2 (TIMP2) Biomarker Activity (AID 2283071); conditions: primary human keratinocytes with fibroblasts; actives raise or lower the signal
Method in brief: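 ELISA readout of TIMP-2 in keratinocyte plus foreskin fibroblast co-cultures (human skin primary cells), 24 h post-dose. Gain or loss of signal fitted relative to DMSO.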

[12] = read-out: C-C motif chemokine 2 (Homo sapiens) (UniProt P13500); test: BSK_KF3CT_MCP1: BioMAP Diversity Plus: KF3CT Assay for Monocyte Chemoattractant Protein 1 (MCP1/CCL2) Biomarker Activity (AID 2283073); conditions: primary human keratinocytes with fibroblasts; actives raise or lower the signal
Method in brief: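 ELISA readout of MCP-1 after 24 h chemical dosing of a human skin primary co-culture of keratinocytes and foreskin fibroblasts. Activity was fitted in both directions against DMSO.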

[13] = read-out: Matrix Metallopeptidase 9 (MMP9), MMP9 (gene 4318); test: BSK_KF3CT_MMP9: BioMAP Diversity Plus: KF3CT Assay for Matrix Metallopeptidase 9 (MMP9) Biomarker Activity (AID 2283074); conditions: primary human keratinocytes with fibroblasts; actives raise or lower the signal;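 for AC50: MMP9 protein level quantified by ELISA in the co-culture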
Method in brief: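 MMP-9 quantified by ELISA after 24 h chemical treatment of primary human skin keratinocyte/fibroblast co-cultures; gain or loss fitted against DMSO, with parallel SRB staining (0.1% SRB, 560 nm) for overt cytotoxicity.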

[14] = read-out: urokinase plasminogen activator (uPA), PLAU (gene 5328); test: BSK_KF3CT_uPA: BioMAP Diversity Plus: KF3CT Assay for urokinase plasminogen activator (uPA) Biomarker Activity (AID 2283075); conditions: primary human keratinocytes with fibroblasts; actives raise or lower the signal
Method in brief: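 ELISA read-out of uPA 24 h after dosing human skin keratinocytes co-cultured with foreskin fibroblasts. Signal change fitted both ways relative to DMSO; sulforhodamine B on parallel cultures marks overt cytotoxicity.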

CD40, CD40 (gene 958) = test: BSK_LPS_CD40: BioMAP Diversity Plus: LPS Assay for CD40 Biomarker Activity (AID 2283076); conditions: primary human HUVEC with PBMC; actives raise or lower the signal
Method in brief: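 Cells were dosed, incubated 24 h, then assayed for CD40 by ELISA. Gain or loss of signal was analysed relative to DMSO controls. The culture paired human umbilical vein endothelium with peripheral blood mononuclear cells.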

[15] = read-out: E-selectin (Homo sapiens) (UniProt P16581); test: BSK_LPS_Eselectin: BioMAP Diversity Plus: LPS Assay for Eselectin Biomarker Activity (AID 2283077); conditions: primary human HUVEC with PBMC; actives raise or lower the signal
Method in brief: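 Primary human vascular co-culture (endothelium plus PBMC) was dosed with chemical, then E-selectin quantified by ELISA at 24 h. Endpoint values derive from bidirectional curve fitting relative to DMSO.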

[16] = read-out: Interleukin-8 (IL8), CXCL8 (gene 3576); test: BSK_LPS_IL8: BioMAP Diversity Plus: LPS Assay for Interleukin-8 (IL8) Biomarker Activity (AID 2283078); conditions: primary human HUVEC with PBMC; actives raise or lower the signal
Method in brief: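 Readout is IL-8 by ELISA, taken 24 h after compounds were added to LPS-stimulated endothelial/PBMC co-cultures. Both increases and decreases relative to DMSO control were scored through bidirectional fitting.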

[17] = BSK_LPS_SRB: Viability Assessment in the BioMAP Diversity Plus: LPS Assay (AID 2283079); conditions: primary human HUVEC with PBMC;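 note: total protein by sulforhodamine B absorbance as a cytotoxicity measure; measured one day after compound addition; fitted in both directions against DMSO so loss or gain of signal counts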
Method in brief: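 Readout is SRB absorbance at 560 nm (0.1% stain, TCA-fixed parallel cultures) as a total-protein cytotoxicity measure. Cells: primary human umbilical vein endothelium plus peripheral blood mononuclear cells, 24 h after chemical exposure; DMSO served as baseline.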

[18] = read-out: Transforming growth factor beta 1 (TGFb1), TGFB1 (gene 7040); test: BSK_KF3CT_TGFb1: BioMAP Diversity Plus: KF3CT Assay for Transforming growth factor beta 1 (TGFb1) Biomarker Activity (AID 2283072); conditions: primary human keratinocytes with fibroblasts; actives raise or lower the signal
Method in brief: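 Read-out: ELISA for TGF-b1 in keratinocyte/foreskin fibroblast human skin co-culture, 24 h after dosing; bidirectional curve fit vs DMSO baseline; gain or loss of signal scored.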

[19] = read-out: Interleukin-1 alpha (IL1a), IL1A (gene 3552); test: BSK_KF3CT_IL1a: BioMAP Diversity Plus: KF3CT Assay for Interleukin-1 alpha (IL1a) Biomarker Activity (AID 2283070); conditions: primary human keratinocytes with fibroblasts; actives raise or lower the signal
Method in brief: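 IL-1a was detected by ELISA 24 h after chemical treatment of a co-culture of human skin keratinocytes and foreskin fibroblasts. Gain or loss of signal was fitted against the DMSO baseline.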

Measured: AC50

Sequence of E-selectin (Homo sapiens) (P16581 whole entry, looked up): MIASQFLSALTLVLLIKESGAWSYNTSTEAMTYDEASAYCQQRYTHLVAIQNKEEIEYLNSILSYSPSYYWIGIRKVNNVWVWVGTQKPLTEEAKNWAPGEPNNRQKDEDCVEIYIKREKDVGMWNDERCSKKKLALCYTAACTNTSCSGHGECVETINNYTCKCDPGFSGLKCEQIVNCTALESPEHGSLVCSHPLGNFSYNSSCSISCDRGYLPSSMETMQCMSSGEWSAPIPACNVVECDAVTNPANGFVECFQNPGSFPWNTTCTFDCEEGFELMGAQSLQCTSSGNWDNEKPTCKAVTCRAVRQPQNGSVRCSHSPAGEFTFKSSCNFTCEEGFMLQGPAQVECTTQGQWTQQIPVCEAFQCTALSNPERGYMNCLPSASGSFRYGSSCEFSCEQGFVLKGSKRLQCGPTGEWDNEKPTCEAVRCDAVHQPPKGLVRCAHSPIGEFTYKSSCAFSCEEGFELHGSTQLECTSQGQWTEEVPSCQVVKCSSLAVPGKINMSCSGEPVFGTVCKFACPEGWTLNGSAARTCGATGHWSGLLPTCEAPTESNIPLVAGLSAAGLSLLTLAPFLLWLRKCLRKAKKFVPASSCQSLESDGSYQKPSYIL

FC(F)(F)C(F)(F)C(F)(F)CC1CO1 (stereo unspecified)
active: [4] 6.18 µM
inactive: [1] | [2] | [3] | [4] | [5] | [6] | [7] | [8] | [9] | [10] | [11] | [12] | [13] | [14] | CD40, CD40 (gene 958) | [15] | [16] | [17]

CC(C)CCCC(C)CCO (stereo unspecified)
active: [8] 36.5 µM | [9] 35.6 µM | [10] 34.4 µM | [11] 30.5 µM | [18] 30.1 µM | [12] 33.5 µM | [13] 36.4 µM | [14] 36.1 µM
inactive: [1] | [2] | [3] | [4] | [5] | [6] | [7] | CD40, CD40 (gene 958) | [15] | [16] | [17]

O=C(O)C(F)(F)C(F)(F)C(F)(F)OC(F)(F)F
inactive: [1] | [2] | [3] | [4] | [5] | [6] | [7] | [8] | [9] | [10] | [11] | [12] | [13] | [14] | CD40, CD40 (gene 958) | [15] | [16] | [17]

CCN(CC)c1ccc(C=O)cc1
inactive: [1] | [2] | [3] | [4] | [5] | [6] | [7] | [8] | [9] | [10] | [11] | [18] | [12] | [13] | [14] | CD40, CD40 (gene 958) | [15] | [16] | [17]

OCC(F)(F)C(F)(F)C(F)(F)CO
inactive: [1] | [2] | [3] | [4] | [5] | [6] | [7] | [8] | [9] | [10] | [11] | [12] | [13] | [14] | CD40, CD40 (gene 958) | [15] | [16] | [17]

O=C(O)C(F)(F)C(F)(F)C(F)(F)C(F)(F)C(F)(F)C(F)(F)C(F)F
inactive: [1] | [2] | [3] | [4] | [5] | [6] | [8] | [9] | [10] | [11] | [12] | [13] | [14] | CD40, CD40 (gene 958) | [15] | [16] | [17]
active: [3] 223 nM | [16] 30 µM

CCN(CCO)S(=O)(=O)C(F)(F)C(F)(F)C(F)(F)C(F)(F)C(F)(F)C(F)(F)C(F)(F)C(F)(F)F
active: [1] 23.2 µM and 23.3 µM | [2] 21.9 µM and 2.95 µM | [4] 22.1 µM and 19.1 µM | [5] 50.1 µM | [6] 30 µM and 12.8 µM | [7] 37.2 µM and 25.4 µM | [9] 33.7 µM and 30 µM | [19] 20.8 µM and 30 µM | [12] 14.4 µM | [13] 21.7 µM and 20.9 µM | [15] 5.95 µM | [17] 39.4 µM and 38.2 µM
inactive: [3] | [5] | [8] | [10] | [11] | [12] | [14] | CD40, CD40 (gene 958) | [15] | [16]

OCC(F)(F)C(F)(F)C(F)(F)C(F)(F)C(F)(F)C(F)(F)C(F)(F)C(F)(F)CO
inactive: [9] | [14] | CD40, CD40 (gene 958) | [15] | [16] | [17]
active: [1] 47.9 µM and 46.7 µM | [2] 38.3 µM and 54.8 µM | [3] 46.7 µM and 54.5 µM | [4] 44 µM and 45.1 µM | [5] 55.2 µM and 48.8 µM | [6] 42.5 µM and 21.8 µM | [7] 54.9 µM and 56.4 µM | [8] 42.4 µM and 42.7 µM | [9] 35.2 µM | [10] 50.9 µM and 44.1 µM | [11] 55.2 µM and 48.6 µM | [12] 50.8 µM and 42.3 µM | [13] 50.3 µM and 49.4 µM | [15] 0.559 µM

NCC(F)(F)C(F)(F)C(F)(F)C(F)(F)C(F)(F)C(F)(F)C(F)(F)C(F)(F)F
inactive: [1] | [2] | [3] | [4] | [5] | [6] | [7] | [8] | [9] | [10] | [11] | [12] | [13] | [14] | CD40, CD40 (gene 958) | [15] | [16] | [17]

OC(O)C(F)(F)C(F)(F)F
inactive: [1] | [2] | [3] | [4] | [5] | [6] | [7] | [8] | [9] | [10] | [19] | [11] | [12] | [13] | [14] | CD40, CD40 (gene 958) | [15] | [16] | [17]
